{"source": "ChEMBL document CHEMBL3988442", "about": "“University of Dundee, Small-Polar-MMV Screening Library” (2021)", "note": "Hit rate of the full screen: of about 48,000 compounds, about 13,000 (27%) showed an effect of 50% or more. The list shows a part of the results."}
{"test_system": "Wolbachia pipientis", "experiment": "Anti-Wolbachia Cell-Based Screen", "type": "functional", "design": "scale not given: in the data most compounds retested in dose-response had high values", "conditions": "5 µM", "units": {"Percent Effect": "%"}}
{"smiles": "Cc1nc(C(C)(C)NC(=O)Nc2ccccc2)no1", "Percent Effect": -20.84}
{"smiles": "CN(Cc1ccc(Cl)cc1)C(=O)Nc1cnn(CC(N)=O)c1", "Percent Effect": 3.306}
{"smiles": "Cc1ccc(-c2nc(CC(=O)NCC3CCOC3)cs2)o1", "note": "(stereo not given)", "Percent Effect": 7.713}
{"smiles": "COC[C@@]12CCO[C@@H]1CCN(Cc1ccccc1OC)C2.O=C(O)C(F)(F)F", "Percent Effect": -18.26}
{"smiles": "COCCOCC(=O)Nc1ccc(C)cc1Br", "Percent Effect": 93.08}
{"smiles": "CC(C)C1CN(c2ncccn2)CCC(=O)N1CC1CC1", "note": "(stereo not given)", "Percent Effect": -33.18}
{"smiles": "Cl.Cn1nc(C2CCCN(Cc3ccccc3)C2)c2nccnc21", "note": "(stereo not given)", "Percent Effect": 128.3}
{"smiles": "CC(C)c1nc(O)c2nnn(C[C@H]3CCCN(Cc4ccsc4)C3)c2n1", "Percent Effect": 131.3}
{"smiles": "Cc1cccc(NCCOc2cccc(C#N)c2)c1C(N)=O", "Percent Effect": -11.96}
{"smiles": "COc1cc2c(nn1)CCN(Cc1ncc(C(C)(C)C)o1)C2", "Percent Effect": 5.733}
{"smiles": "CC1(c2ccccc2)CCC(=O)N(CCCN2CCOCC2)C1", "note": "(stereo not given)", "Percent Effect": 6.196}
{"smiles": "COCC(O)CNC(=O)Nc1c(F)cc(F)cc1-c1ccccc1", "note": "(stereo not given)", "Percent Effect": 147.7}
{"smiles": "Cc1cc(C(=O)NCc2ccc(F)cc2)c2c(C3CCNC3)noc2n1", "note": "(stereo not given)", "Percent Effect": 105.3}
{"smiles": "Cl.Cn1ccnc1CNC(=O)c1cnc(C2CCNCC2)cn1", "Percent Effect": 74.03}
{"smiles": "CCN(CC1CCOCC1)C(=O)Cn1cccc(C(F)(F)F)c1=O", "Percent Effect": -10.75}
{"smiles": "O=C(O)c1c[nH]c2cc(NS(=O)(=O)c3cccc(F)c3F)ccc12", "Percent Effect": 98.18}
{"smiles": "CC(C)N1CCCC(c2cc(C(F)(F)F)nc3nccn23)C1", "note": "(stereo not given)", "Percent Effect": 97.97}
{"smiles": "CCc1sc(-c2nnc(CNCCn3cccn3)o2)cc1C", "Percent Effect": -1.143}
{"smiles": "Fc1ccccc1Cc1noc(CN2CCCC(CN3CCCC3)C2)n1", "note": "(stereo not given)", "Percent Effect": -1.357}
{"smiles": "Cc1nc(-c2cccc(C#N)c2)nn1CC1(O)CCCCC1", "Percent Effect": -14.51}
{"smiles": "CO[C@H]1CN(Cc2ccccc2F)[C@@H]2CCCO[C@H]12", "Percent Effect": 2.761}
{"smiles": "OC1CCN(c2ccccc2NCc2nc(-c3ccoc3)no2)CC1", "Percent Effect": 5.706}
{"smiles": "Cn1ncc(NC(=O)Cn2ccc(-c3ccc(F)cc3)n2)n1", "Percent Effect": 6.673}
{"smiles": "CC(=O)Nc1ncc(S(=O)(=O)N2CCCC(C)C2)s1", "note": "(stereo not given)", "Percent Effect": -1.419}
{"smiles": "CC(C)c1nccn1C1CCCN(C(=O)c2ccnc(N(C)C)c2)C1", "note": "(stereo not given)", "Percent Effect": -0.8202}
{"smiles": "Cc1ccc(CNCC2CCCN2c2cccnn2)s1", "note": "(stereo not given)", "Percent Effect": 110.2}
{"smiles": "CCC(O)CN1CCN(C(=O)CCSC)CC1", "note": "(stereo not given)", "Percent Effect": 1.956}
{"smiles": "Cc1ccc(CNC(=O)N2CCN(C(C)c3cccnc3)CC2)cn1", "note": "(stereo not given)", "Percent Effect": -10.7}
{"smiles": "COc1ccc(OC)c(CNc2nnc(C(C)(C)C)o2)c1", "Percent Effect": 112.6}
{"smiles": "CC(C)NC1CCc2c(ccc(=O)n2CCN2CCCC2=O)C1.O=C(O)C(F)(F)F", "note": "(stereo not given)", "Percent Effect": -4.2}
{"smiles": "Cc1ccc(CN2Cc3nccn3CC(Cn3cncn3)C2)s1.O=C(O)C(F)(F)F", "note": "(stereo not given)", "Percent Effect": 96.42}
{"smiles": "Cc1nn(C)c(C)c1CN(Cc1cccn1-c1ncccn1)C(C)C", "Percent Effect": -15.44}
{"smiles": "Cc1nc(N(C)C)nc(N(C)Cc2cnccn2)c1C", "Percent Effect": 49.18}
{"smiles": "O=C(c1ccncc1F)N1CCOC(c2cccc(O)c2)C1", "note": "(stereo not given)", "Percent Effect": -9.281}
{"smiles": "CC1CCCN1C1CCN(C(=O)c2cccc(-c3ccoc3)c2)CC1", "note": "(stereo not given)", "Percent Effect": 2.618}
{"smiles": "c1ccn(Cc2nnc3n2CCCN(c2cnccn2)C3)c1", "Percent Effect": 100.7}
{"smiles": "c1ccc(C2CCCN(c3cncc(-n4cccn4)n3)CC2)cc1", "note": "(stereo not given)", "Percent Effect": 13.07}
{"smiles": "CSC1(CNc2ccc(Br)cn2)CCOCC1", "Percent Effect": -9.614}
{"smiles": "Cc1nn(C(C)C)c(C)c1S(=O)(=O)Nc1ccc(C(=O)O)c(Cl)c1", "Percent Effect": 2.82}
{"smiles": "CSCC(=O)N(C)Cc1cnn(-c2ccc(F)cc2)c1", "Percent Effect": -3.16}
{"smiles": "O=C(NCc1cccs1)NCC(O)(c1cccs1)C1CC1", "note": "(stereo not given)", "Percent Effect": 4.96}
{"smiles": "Cc1cc(NC(=O)N2CCN(C)CC2C)n(C)n1", "note": "(stereo not given)", "Percent Effect": -19.14}
{"smiles": "O=c1cc(N2CCCC2)cnn1Cc1noc(C2CCCO2)n1", "note": "(stereo not given)", "Percent Effect": -13.05}
{"smiles": "CN(Cc1ccccc1)CC(C)(C)NC(=O)c1ccon1", "Percent Effect": 7.047}
{"smiles": "Cc1ccc(OCC2CCCN(C(=O)CN3CCOCC3)C2)cc1", "note": "(stereo not given)", "Percent Effect": -2.27}
{"smiles": "c1cnc(OCc2nnc3n2CCN(CC2CC2)C3)nc1", "Percent Effect": -18.49}
{"smiles": "CCN(Cc1ccc2c(c1)OCO2)c1ncc(S(N)(=O)=O)s1", "Percent Effect": -18.45}
{"smiles": "Cc1ccc(CNc2ccccc2-n2ccc(C)n2)nc1", "Percent Effect": -1.934}
{"smiles": "O=C(Cn1ccc(=O)[nH]c1=O)NCC1Cc2ccccc2O1", "note": "(stereo not given)", "Percent Effect": 0.2234}
{"smiles": "CN(C)CCCC(=O)NC1CC(C)(C)Cc2nc(C(C)(C)C)ncc21", "note": "(stereo not given)", "Percent Effect": 112.6}
{"smiles": "O=C(O)CC1CN(S(=O)(=O)c2cccc(F)c2)c2ccccc21", "note": "(stereo not given)", "Percent Effect": -14.9}
{"smiles": "CCN(Cc1ccoc1)C(=O)c1cc2c(c(S(N)(=O)=O)c1)CCC2", "Percent Effect": -33.33}
{"smiles": "CCOCC(=O)Nc1cc(-c2cccc(F)c2F)n[nH]1", "Percent Effect": 91.5}
{"smiles": "CC(C)CCc1noc(CN2CCCN(C(=O)c3ccco3)CC2)n1", "Percent Effect": -6.659}
{"smiles": "CC(=O)N1CCCC(C(=O)NCCOc2cc(C)cc(C)c2)C1", "note": "(stereo not given)", "Percent Effect": 99.72}
{"smiles": "CCc1ccc(O)c(C(=O)N2CCN(CC(=O)N(C)C)CC2)c1", "Percent Effect": 4.973}
{"smiles": "O=S(=O)(N1CCOCC1)N1CCCCC1CCc1ccc(O)cc1", "note": "(stereo not given)", "Percent Effect": 2.652}
{"smiles": "Cc1ccsc1[C@@H]1CCN(C(=O)CCOc2ccccc2)C[C@H]1O", "Percent Effect": -3.102}
{"smiles": "CC(C)N(C)Cc1cc(=O)n2c(n1)CN(C(=O)c1cnccn1)CCC2", "Percent Effect": 114.9}
{"smiles": "CN(CCc1ccccc1)C(=O)c1cccnc1OCC(F)(F)F", "Percent Effect": 147.6}
{"smiles": "CCc1ccc(C2COCCN2C(=O)NCc2cccc(C#N)c2)o1", "note": "(stereo not given)", "Percent Effect": -15.12}
{"smiles": "O=C(Cn1nnn(-c2cccs2)c1=O)N(CC1CCOC1)C1CC1", "note": "(stereo not given)", "Percent Effect": -6.322}
{"smiles": "Cc1cc(C(=O)N2CCCC2CN2CCCC2)no1", "note": "(stereo not given)", "Percent Effect": 0.09079}
{"smiles": "O=C(NCCNc1ncccn1)c1ccc(OCc2ccccc2)nc1", "Percent Effect": -6.041}
{"smiles": "COCCN(c1ccncc1)S(=O)(=O)c1cc(C)c(F)cc1F", "Percent Effect": -2.029}
{"smiles": "Cc1cc(CN(C)C(=O)NCc2ccnc(OC3CCCC3)c2)no1", "Percent Effect": 7.98}
{"smiles": "Cn1cnc(-c2nc(C(=O)NCCN3CCCC3)c3ccccn23)c1", "Percent Effect": -11.17}
{"smiles": "O=C(c1n[nH]c(=O)c2ccccc12)N1CCCCC1c1ccn[nH]1", "note": "(stereo not given)", "Percent Effect": -2.968}
{"smiles": "CSCCCN1CCCC(Cn2ccnc2)C1", "note": "(stereo not given)", "Percent Effect": 13.29}
{"smiles": "Cc1nc(C2CCCN2CCOCC2CC2)no1", "note": "(stereo not given)", "Percent Effect": 95.01}
{"smiles": "CN1CCC2(C=C(C(=O)N3CCCC3)c3ccccc32)CC1.O=C(O)C(F)(F)F", "Percent Effect": -7.584}
{"smiles": "Cc1nc(CN2CCC2(CCCc2ccccn2)C(=O)N(C)C)co1", "note": "(stereo not given)", "Percent Effect": 74.52}
{"smiles": "Cc1ccc2c(c1)CCCN2C(=O)c1cncc(Br)c1", "Percent Effect": 3.118}
{"smiles": "Cc1cc(C)c2nc(CN3CCCC(c4cc[nH]n4)C3)cc(O)c2c1", "note": "(stereo not given)", "Percent Effect": 54.67}
{"smiles": "Cc1ccc(OCCC(=O)NC(C)c2ccncc2)cc1", "note": "(stereo not given)", "Percent Effect": -14.45}
{"smiles": "Fc1cccc(N2CCCC3(C2)CN(c2ncccn2)CCO3)c1.O=C(O)C(F)(F)F.O=C(O)C(F)(F)F", "note": "(stereo not given)", "Percent Effect": -1.466}
{"smiles": "COc1ccc(C(=O)N(Cc2cnn(C)c2)C(C)C)cc1Br", "Percent Effect": 9.999}
{"smiles": "N#Cc1cccc(C(=O)N2CCC(Nc3cccnn3)CC2)c1", "Percent Effect": 94.09}
{"smiles": "CCCN1CCCn2c(nc(CNC(=O)N3CCCC3)cc2=O)C1.O=C(O)C(F)(F)F", "Percent Effect": 1.555}
{"smiles": "CCC(Nc1nc(C(C)C)nc2c1cnn2C)c1ccc(O)cc1", "note": "(stereo not given)", "Percent Effect": -13.26}
{"smiles": "Cc1cnc(-c2nc(C3CCN(Cc4ccccc4Cl)CC3)no2)cn1", "Percent Effect": 142.3}
{"smiles": "CN(Cc1ccsc1)C(=O)CS(=O)(=O)Cc1ccc(Cl)c(Cl)c1", "Percent Effect": -4.981}
{"smiles": "CCC1=N[C@@]2(CC[C@@H]3CN(S(=O)(=O)CC)C[C@@H]32)C(=O)N1CC", "Percent Effect": 5.096}
{"smiles": "CNC(=O)c1c(C)cccc1NCC(=O)Nc1cc(C)nn1C", "Percent Effect": -2.295}
{"smiles": "Cc1noc([C@@H]2C[C@H](NC(=O)NC3CCCCC3)CN2C)n1", "Percent Effect": -10.92}
{"smiles": "c1cnn(CC2CCCN2Cc2noc(C3CC3)n2)c1", "note": "(stereo not given)", "Percent Effect": 88.48}
{"smiles": "N#CCCCN1CCCC1Cc1ccccc1", "note": "(stereo not given)", "Percent Effect": -5.887}
{"smiles": "c1cnc(N2CCc3onc(CN4CCOCC4)c3C2)cn1", "Percent Effect": 102}
{"smiles": "CN1CCC2(Cc3ccccc3CN(C(=O)Cc3cccc(Cl)c3)C2)C1", "note": "(stereo not given)", "Percent Effect": 135.8}
{"smiles": "Cc1cc(C)n(C2CN(CCC(=O)NCCc3ccccc3)C2)n1", "Percent Effect": 114.1}
{"smiles": "O=C(NCCc1ccccc1)c1cn(CCNCc2cccnc2)nn1", "Percent Effect": -1.891}
{"smiles": "Cc1noc(C)c1CN1CCN(c2ccnc(-c3ccccc3)n2)CC1", "Percent Effect": 94.83}
{"smiles": "CCSCCOC(=O)CCCc1ccc2c(c1)CC(=O)N2", "Percent Effect": -3.889}
{"smiles": "Cc1cc(N2CCN(Cc3ccccc3)CC(O)C2)cc(C)n1", "note": "(stereo not given)", "Percent Effect": -18.63}
{"smiles": "CCc1cnc(NCC2OCCc3ccccc32)nc1", "note": "(stereo not given)", "Percent Effect": 32.64}
{"smiles": "CCOCCn1c(=O)[nH]c2cc(C(=O)N(C)Cc3ccno3)ccc21", "Percent Effect": 10.95}
{"smiles": "COCCCC1CCCN(C(=O)CCc2csc(N)n2)C1", "note": "(stereo not given)", "Percent Effect": 18.03}
{"smiles": "CN(C)c1cccc(C(=O)Nc2cnn(Cc3ccncc3)c2)c1", "Percent Effect": 11.2}
{"smiles": "CN(C)S(=O)(=O)N1CCN(C(=O)c2ccc3ccn(C)c3c2)CC1", "Percent Effect": 5.412}
{"smiles": "OC1(CN2CCCC2)CCCN(c2ncnc3[nH]cnc23)C1", "note": "(stereo not given)", "Percent Effect": -10.69}
{"smiles": "CCN(CC(C)O)C(=O)Nc1cnn(CCOC)c1", "note": "(stereo not given)", "Percent Effect": -12.18}
{"smiles": "COc1c(C2CCCN2C(=O)c2csc(C(C)C)n2)c(C)nn1C", "note": "(stereo not given)", "Percent Effect": 8.615}
{"smiles": "CN(CC(O)CO)c1nc(-c2cccnc2)nc2c1CCNC2", "note": "(stereo not given)", "Percent Effect": 5.807}
{"smiles": "CCCc1nc(C(=O)NC(COC)c2ccnn2C)cs1", "note": "(stereo not given)", "Percent Effect": 113.9}
{"smiles": "Cc1cc(C)n(C2CCN(S(=O)(=O)N3CCC(C)CC3)CC2)n1", "Percent Effect": 84.26}
